Compounds with a hit are over-represented: about 19% of the library has one in this group of screens.
DT40 TDP1 CPT – growth inhibition of DT40 Tdp1-/-;hTDP1 cells with camptothecin (screen for TDP1 inhibitors); Potency, µM (titrated, usually from 46.2 µM), without a hit: top-dose activity change, negative = growth inhibition, most hits filed as inhibitors; 420,000 tested, 12% active; chicken DT40 Tdp1-/-;hTDP1 cells + 20 nM CPT, ATP luminescence, 48 h; note: nearly all actives have a fitted effect of over 55% in size
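Chicken DT40 Tdp1-/- cells complemented with human TDP1, 400 cells/well, exposed to compounds plus 20 nM camptothecin for at least 48 h at 37 C; viability read as ATP content by CellTiter-Glo luminescence.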
RORgamma inh – inhibitors of mouse ROR gamma transcriptional activity | Drosophila S2 Gal4-RORgamma UAS-luciferase reporter, 20 h | P51450 | 310,000 tested, 5.4% active | Potency, µM (highest dose often 53.6 µM), inactives show at the top dose activity change, negative = inhibition, most hits filed as inhibitors; note: nearly all actives have a fitted effect of over 60% in size
Target sequence (P51450 whole entry, looked up, the tested form may be a part): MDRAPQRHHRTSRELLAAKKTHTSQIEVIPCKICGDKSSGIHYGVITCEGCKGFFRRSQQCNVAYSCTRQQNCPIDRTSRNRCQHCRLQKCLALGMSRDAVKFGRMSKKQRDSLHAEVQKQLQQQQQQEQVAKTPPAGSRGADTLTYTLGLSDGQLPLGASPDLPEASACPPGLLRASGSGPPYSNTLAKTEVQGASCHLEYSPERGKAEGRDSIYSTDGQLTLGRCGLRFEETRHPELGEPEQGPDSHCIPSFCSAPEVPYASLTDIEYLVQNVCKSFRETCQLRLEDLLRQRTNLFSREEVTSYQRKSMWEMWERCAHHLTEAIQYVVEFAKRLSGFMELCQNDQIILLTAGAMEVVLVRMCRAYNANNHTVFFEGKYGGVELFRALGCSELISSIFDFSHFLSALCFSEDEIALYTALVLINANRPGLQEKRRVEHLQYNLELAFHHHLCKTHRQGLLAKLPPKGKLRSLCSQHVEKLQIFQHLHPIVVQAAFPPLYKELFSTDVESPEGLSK
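In this cell-based reporter format, copper sulfate (700 uM final) drives Gal4–ROR gamma fusion expression from a metallothionein promoter in Drosophila Schneider cells; compounds preincubated 1 hr, reporter read after 20 hr at ambient temperature.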
TDP1 block – inhibitors of human tyrosyl-DNA phosphodiesterase TDP1. Q9NUW8. recombinant TDP1, AlphaScreen DNA substrate cleavage. Potency, µM (titrated, usually from 130 µM), inactives show at the highest dose activity change, negative = inhibition, usual class: inhibitors. 350,000 tested, 0.28% active; note: nearly all actives have a fitted effect of over 40% in size
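Tdp1 1 nM final; 15 min RT w/ cpd; substrate 15 nM, 5 min; beads 10 ug/ml, 10 min; AlphaScreen read. Neg ctrl: no enzyme.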
TDP1 cell noCPT – qHTS for Inhibitors of human tyrosyl-DNA phosphodiesterase 1 (TDP1): qHTS in cells in absence of CPT. Potency, µM (doses to about 46.2 µM), inactives show at the top dose activity change, negative = growth inhibition, usual class: inhibitors. 420,000 tested, 15% active. AID 686978, 2013. DT40 Tdp1-/- hTDP1 cells, no CPT, ATP luminescence, 48 h; note: nearly all actives have a fitted effect of over 55% in size
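Readout: luminescence from CellTiter-Glo after 30 min in the dark at RT. Cells: DT40 Tdp1-/- with stable hTDP1, 400/well. Exposure: compounds alone, ≥48 hr, 37 °C.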
VP16 counter – Gal4-VP16 reporter inhibition counter-screen. Drosophila S2 Gal4-VP16 UAS-luciferase, luminescence, 20 h. Potency, µM (highest dose often 53.6 µM), for inactives: top-dose activity, negative = inhibition, usual class: inhibitors. 310,000 tested, 3.5% active;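 note: Gal4-VP16 expression switched on by copper sulfate through the metallothionein promoter; nearly all actives have a fitted effect of over 50% in size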
* = called active by the depositor; ? = inconclusive; · = no result given; ! = not active in a repeat; [ ] = another dose, or the depositor's remark. Calls come from the whole dose curve; as a rule, active = well fitted curve in the direction sought with a large enough effect; inconclusive = small, poorly fitted or top-dose-only effect, or another doubt; inactive = no such curve, though single readings can be large; an effect the other way counts as inactive or inconclusive. % is set by controls: 0 for no effect and ±100 for the full control effect; potency is the fitted concentration of half-maximal effect.

SMILES	DT40 TDP1 CPT	RORgamma inh	TDP1 block	TDP1 cell noCPT	VP16 counter
CC1CCN(c2nc(-c3ccc(C(C)(C)C)cc3)nc3ccccc23)CC1	?	·	0.4%[12.3 µM]	?	·
N#Cc1nc(/C=C/c2ccccc2)oc1NCCCN1CCOCC1	-13.3%	25.1%	3.9%	-25.8%	-7.6%
COc1cc(C2C(C(=O)Nc3ccccc3)=C(C)Nc3nnnn32)cc(OC)c1OC (stereo not given)	4.9%	·	·	11.6µM*	·
CCOC(=O)C1Oc2ccccc2C(C(=O)OC)=C1C(=O)OC (stereo not given)	-14.5%	1.0%	0.0%[56.1 µM]	-23.9%	-3.3%
CCc1ccc(C2CC(c3ccc(Cl)cc3)=NNC2=O)cc1 (stereo not given)	?	24.6%	7.0%	?	-5.5%
COc1ccccc1NC(=S)N(Cc1ccco1)Cc1cc2ccc(C)c(C)c2[nH]c1=O	0.581µM*	1.0%	8.2%	0.581µM*	?
CCN(CC)c1ccc(NC(=O)c2[nH]c(C)c(C(C)=O)c2C)c(C)c1	23.1µM*	13.3%	-4.1%	18.4µM*	-7.1%
CC(C)(C)C1CCc2c(sc(NC(=O)C3CCCO3)c2C(N)=O)C1 (stereo not given)	?	21.6%	1.9%	18.4µM*	?
Cc1oc2cc(O)ccc2c(=O)c1Oc1ccccc1	6.51µM*	8.7%	4.3%	5.8µM*	-10.5%
OC(CNCCc1ccc(C(F)(F)F)cc1)COc1cccc2ccccc12 (stereo not given)	?	?	2.7%	?	12.6µM*
O=C(c1cc(-c2ccc3c(c2)OCO3)on1)N1CCCCC1	5.1%	?	3.6%	-2.8%	11.2µM*
COc1ccc2c(c1)-c1nc(NC(=O)c3cccc(Br)c3)sc1CC2	?	·	-4.2%	?	·
Cc1ccc2nc3c(cc(C#N)c(=O)n3-c3nnc(SCc4ccccc4Cl)s3)c(=O)n2c1	-9.5%	·	0.0%	-7.4%	·
CN(CC(=O)Nc1cccc(F)c1)C(=O)c1cccc(S(=O)(=O)N2CCN(c3ccccc3)CC2)c1	?	4.8%	3.1%	?	?
Nn1c(=S)[nH]nc(Cc2ccc(O)cc2)c1=O	3.3%	0.6%	·	-1.3%	-20.0%
O=C(Nc1ccc(NC(=S)NC(=O)c2ccccc2Cl)cc1)c1cccc(Cl)c1	18.4µM*	·	·	16.4µM*	·
O=C(NCc1cccnc1)C(=O)Nc1nc2ccccc2s1	13.3%	-5.5%	6.9%	-1.3%	1.6%
CCn1c(SCc2nc3sc(C(=O)O)c(C)c3c(=O)[nH]2)nc2ccccc21	-93.1%	-8.4%	8.91µM*	-21.4%	3.4%
O=C(NCc1nc2ccccc2[nH]1)C1=C[C@@H](c2ccc(Br)cc2)C[C@@H](OCc2ccc(CO)cc2)O1	9.2µM*	-31.1%	5.1%	18.4µM*	8.7%
COc1ccc(CNC(=O)Nc2ccc([N+](=O)[O-])cc2)cc1	?	7.9%	10.3%	?	1.2%
COc1cccc(/C(C)=N/NC(=O)c2ccc(N(C)C)cc2)c1	-4.4%	?	6.7%	?	3.3%
COC(=O)CN(c1ccc(F)cc1)S(=O)(=O)c1ccccc1	-5.6%	-14.0%	-1.0%	0.7%	4.5%
O=C(NCc1cccnc1)c1ccc(NC(=O)c2cccc([N+](=O)[O-])c2)cc1	14.6µM*	36.8%	3.7%	-82.3%	1.1%
CCOC(=O)c1ccc(/C=C2\c3ccccc3C(=O)N2c2ccccc2)cc1F	18.4µM*	·	4.0%	?	·
CCC1CCc2sc(C(=O)NCc3ccccn3)cc2C1 (stereo not given)	14.6µM*	?	1.9%	10.3µM*	-1.5%
SMILES	DT40 TDP1 CPT	RORgamma inh	TDP1 block	TDP1 cell noCPT	VP16 counter
CN(C)c1ccc(-c2nn3c(-c4cc(-c5ccccc5)n[nH]4)nnc3s2)cc1	5.01µM*	·	-0.7%	3.16µM*	·
C=CCN1C(=O)CN=C1Nc1cc(C)ccc1C	-1.4%	-17.4%	-2.1%	5.7%	-4.0%
CCCNC(=O)C1(C)CCN(C(=O)C(c2ccccc2)c2ccccc2)C1 (stereo not given)	-25.0%	·	·	?	·
COc1ccc(C(=O)N2CCN(c3ccc(NC(=O)c4cccs4)cc3)CC2)cc1	?	35.0%	4.6%	?	-8.1%
CC(C)CN(CCNC(=O)CN1C(=O)CSc2ccc(S(=O)(=O)N3CCOCC3)cc21)CC(C)C	18.4µM*!	-4.8%	1.2%	20.6µM*!	9.4%
CC1=C(C(=O)Nc2ccccc2F)C(c2ccsc2)C2=C(CC(c3ccccc3)CC2=O)N1 (stereo not given)	25.9µM*	30.8%	0.0%	25.9µM*	1.2%
CCC1Oc2ccc(C)cc2N(CC(=O)NCc2ccccc2OC)C1=O (stereo not given)	-8.3%	12.7%	5.9%	-22.8%	1.9%
COc1ccc(NC2=C3CCCC=C3N(c3ccc(OC)cc3)C2=O)cc1	?	18.1%	1.2%	?	-4.3%
CC(=O)c1ccc(-c2cc([C@H]3[C@H]4C=CC[C@@H](C)[C@@H]4C(=O)N3Cc3ccccc3)ccc2F)cc1	14.6µM*	-23.5%	2.4%	13µM*	-8.0%
COC(=O)c1ccncc1C(=O)Nc1ccc(Oc2ncc(C(F)(F)F)cc2Cl)cc1	2.2%	-12.8%	·	-17.1%	1.8%
CCOc1ccc(C2C(C#N)=C(N)SC(N)=C2C#N)c(OCC)c1	?	12.6µM*	2.8%	?	?
Cc1ccc(C(=O)NCCNC(=O)c2ccco2)cc1C	14.8%	10.3%	6.9%	1.0%	-10.6%
O=C(CN1C(=O)/C(=C/c2ccccc2)SC1=S)N1CCN(CCc2ccccn2)CC1	8.2µM*	?	·	11.6µM*	-18.2%
O=C(/C=C/c1ccc(Cl)cc1)N(c1ccccn1)C1CCCCC1	?	30.1%	2.2%	20.6µM*	-9.9%
O=C(Nc1ccc(F)cc1F)c1cc(-c2ccco2)nc2ccccc12	?	19.1%	·	16.4µM*	-1.7%
COCC1CCN(C(=O)c2cc(COc3cccc4cnccc34)on2)CC1	9.2µM*	23.4%	5.3%	4.11µM*	12.6µM*
CCCCN(CC)CCNC(=S)Nc1ccc2nc(N3CCN(C)CC3)cc(C)c2c1	?	-34.8%	·	18.4µM*	-9.6%
CCOC(=O)C1(C)CCN1C(=O)c1ccc(-c2ccccc2)cc1 (stereo not given)	-82.1%	·	·	14.6µM*	·

Screening data (PubChem)
